Assay outcomes deposited in PubChem BioAssay by several laboratories.
CRFR2-BP antag: antagonists of CRF-binding protein/CRF-R2 receptor complex | AID 588475 | inhibition, % at 11.8 µM | 350,000 compounds, 0.59% hits | HEK293 CRF-R2/CRF-BP, CRF-induced calcium fluorescence;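 active means inhibition of the ligand-induced calcium signal above about 50% at the single tested concentration, limit read from the data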
Keap1-Nrf2 PPI: inhibitors of human Keap1-Nrf2 protein-protein interaction | Q14145 | Keap1 Kelch-Nrf2 peptide fluorescence polarization, 1536-well | inhibition, % at 9.4 µM | 340,000 compounds, 0.15% hits | AID 504523; in the data active means inhibition above about 12%;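 further: human Keap1 Kelch domain with fluorescein labeled Nrf2 9mer peptide probe; 0% = neutral control wells and 100% = peptide positive control; higher means more block of Keap1 binding to Nrf2 peptide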
Target sequence (Q14145 whole entry, looked up, the tested form may be a part): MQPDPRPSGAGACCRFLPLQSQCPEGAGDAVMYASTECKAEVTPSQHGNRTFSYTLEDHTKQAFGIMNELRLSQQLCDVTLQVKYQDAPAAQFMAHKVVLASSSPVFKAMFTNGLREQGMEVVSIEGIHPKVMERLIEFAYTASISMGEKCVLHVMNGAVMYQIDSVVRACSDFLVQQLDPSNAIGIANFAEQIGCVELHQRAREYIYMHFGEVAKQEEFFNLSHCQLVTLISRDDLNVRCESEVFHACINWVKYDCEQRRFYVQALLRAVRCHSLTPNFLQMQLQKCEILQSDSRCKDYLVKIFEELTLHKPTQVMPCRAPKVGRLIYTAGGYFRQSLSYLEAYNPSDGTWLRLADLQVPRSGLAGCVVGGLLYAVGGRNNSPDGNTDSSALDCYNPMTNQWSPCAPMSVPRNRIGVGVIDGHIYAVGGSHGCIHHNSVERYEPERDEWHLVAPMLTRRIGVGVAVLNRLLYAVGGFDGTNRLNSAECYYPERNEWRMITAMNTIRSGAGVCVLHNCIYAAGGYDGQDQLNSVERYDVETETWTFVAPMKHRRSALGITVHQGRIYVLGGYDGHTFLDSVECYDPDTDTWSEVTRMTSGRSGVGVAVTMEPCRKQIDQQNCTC
RTF Ca sens inh: cardiac RTF calcium desensitization | IANBD-labeled cardiac RTF, Ca2+ fluorescence | 340,000 compounds, 0.12% hits | inhibition, % at 7.15 µM;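 active means inhibition above the mean inhibition of all tested compounds plus 3 SD, cut at about 17% in these data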;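 further: assay run at fixed EC70 calcium of 1.6 mM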
C-LANA FP: blocks KSHV LANA C-terminal domain binding to DNA. MBP-C-LANA/FAM-LBS DNA binding, fluorescence polarization. inhibition, % at 9 µM. 340,000 compounds, 0.078% hits. AID 504423;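 active means highest replicate inhibition at or above 60% at 9 µM, even if other replicates fall short; inactive means all replicates below 60% inhibition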;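 further: 0% = neutral control wells and 100% = 4 µM acridine orange control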
CRFR2-BP ag: agonists of human CRF-binding protein/CRF-R2 receptor complex | HEK293 CRF-R2/CRF-BP, calcium dye fluorescence (FLIPR); percent of saturating CRF peptide response | activation, % at 13.2 µM | AID 588473 | 350,000 compounds, 0.46% hits;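 active means activation of at least 50%, plus an integration ratio under a set limit after plate pattern correction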;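 further: plate controls were neutral control wells without compound for no effect and CRF at EC100 for full effect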
RTF Ca sens act: cardiac RTF calcium sensitization | P19429+P45379 | IANBD-labeled TnC RTF fluorescence at EC20 calcium; 0% EC20 calcium, 100% full calcium | activation, % at 7.2 µM | 340,000 compounds, 0.24% hits | AID 493008;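 active means activation above the mean over all tested compounds plus 3 SD, cut at about 30% in these data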;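 further: rise in fluorescence read as greater calcium sensitivity of cardiac thin filaments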
Starred values were filed as active, the others as inactive; ? = inconclusive; . = not tested or not shown; ! = a repeat was not active. Only some compounds are listed: those with a hit (about 1.3% of all), similar ones and a draw of the others.

SMILES	CRFR2-BP antag	Keap1-Nrf2 PPI	RTF Ca sens inh	C-LANA FP	CRFR2-BP ag	RTF Ca sens act
Cc1sc(NC(=O)c2sc3nc4c(C)cccc4cc3c2N)c(C#N)c1C	-163.8	-4.4	-10.3	0.3	88.3*	2.0
CCCCn1c(N)c(N(CC)C(=O)Cc2ccc(S(=O)(=O)N3CCOCC3)s2)c(=O)[nH]c1=O	5.4	-4.1	-7.8	1.6	4.2	-3.4
CCCCn1c(N)c(N(CC)C(=O)c2c(CC)noc2C)c(=O)[nH]c1=O	8.4	-5.2	-4.9	0.3	0.5	-4.9
O=S(=O)(Nc1cc(Cl)ccc1-n1cncn1)c1ccccc1Cl	106.0*	-1.7	1.1	1.6	-0.2	2.4
C/C(=N/NC(=O)c1cc(O)c(O)c(O)c1)c1ccc([N+](=O)[O-])cc1	3.7	-1.7	-3.5	75.7*	0.0	-0.5
COc1cccc(-c2nc(CS(=O)(=O)CC(=O)NCc3ccccc3)c(C)o2)c1	-27.8	-6.6	-6.4	1.2	0.0	-0.4
Oc1ccc(N2CCN(Cc3ccc(OCCCN4CCCCC4)cc3)CC2)cc1	-11.3	-5.1	-7.7	-0.2	4.8	11.0
COc1cc(OC)cc(C(=O)N(Cc2ccco2)c2c(N)n(Cc3ccccc3)c(=O)[nH]c2=O)c1	-2.4	-5.1	-49.5	-2.9	-1.0	31.3*
C=CCOc1ccc(/C=N/NC(C)=O)cc1OCC	-5.2	-0.2	-7.2	-1.1	-0.1	1.6
N/C(=N/O)c1ccccc1N1CCC(Cc2ccccc2)CC1	-21.2	1.8	1.5	-1.2	0.5	-3.8
COc1ccc(C2=CSC3=NCCN23)cc1Cl	-6.2	-3.5	4.2	2.0	-0.7	-1.1
CCOC(=O)C(NCc1ccccn1)(NC(=O)c1cccnc1)C(F)(F)F (centres undefined)	61.0*	2.1	-10.8	2.0	-3.3	-6.1
Cc1nn(S(=O)(=O)c2cccs2)c(C)c1Sc1ccc([N+](=O)[O-])cc1	58.5*	2.2	-8.2	0.0	1.0	0.8
C=Cc1c(C)c2cc3[nH]c(cc4nc(cc5nc(cc1[nH]2)C(C)=C5CCC(=O)O)C(CCC(=O)O)=C4C)c(C)c3C=C	-33.3	0.8	55.5*!	64.5*	-2.4	-10.7
O=C(c1ccccc1)C1CCN(C(=O)c2cccs2)CC1	-9.8	-1.8	2.0	-3.3	-1.4	6.7
Cc1cc(C(c2ccc(O)cc2)c2cc(C)c(O)cc2C)c(C)cc1O	-65.4	-2.4	1.5	2.7	69.0*	-4.4
COc1ccc2c(Cl)c(C(=O)N/N=C3\CCCC(=O)C3)sc2c1	-64.3	-28.7	-80.4	9.2	79.3*	41.4*
Cc1ccc2nc(/C(C#N)=C\c3ccc(N4CCOCC4)o3)[nH]c2c1	14.4	-145.8	-132.7	-33.6	7.3	151.9*
O=[N+]([O-])c1ccc(N2CCN(c3ccccc3)CC2)cc1	3.8	-4.3	-2.1	-0.6	-0.3	2.2
CSc1ncc(Cl)c(C(=O)Nc2ccc(S(=O)(=O)N3CCOCC3)cc2)n1	90.0*	-2.1	-5.7	0.4	-1.2	-3.4
CCn1nc(C)c(NC(=O)Nc2cccc(Cl)c2Cl)c1C	52.6*	-2.0	-1.9	0.1	-3.5	12.3
Cn1c(O)c(/C=N/NC(=O)c2cc3ccccc3cc2O)c2ccccc21	-103.6	-4.5	-40.8	7.3	117.1*	40.1*
O=c1cc(O)c2ccc(O)cc2o1	6.9	-0.2	-7.1	2.1	4.0	2.4
CCN(CC(=O)Nc1c(F)cccc1F)C(=O)c1ccc(S(=O)(=O)N2CCC(C)CC2)cc1	121.9*	-0.1	0.0	-0.4	-1.2	2.0
CCOC(=O)C1CCCN(C(=O)c2cccc(S(=O)(=O)N(Cc3ccccc3)c3ccccc3OC)c2)C1 (centres undefined)	50.9*	7.8	-1.6	-7.2	-1.7	-8.3
SMILES	CRFR2-BP antag	Keap1-Nrf2 PPI	RTF Ca sens inh	C-LANA FP	CRFR2-BP ag	RTF Ca sens act
CCOC(=O)N1CCC(N(CCN(C)C)C(=S)Nc2cc(C)ccc2C)CC1	12.9	-0.4	-7.1	1.3	3.1	6.0
CC(=O)c1ccccc1NC(=O)Cn1c(=O)cnc2ccccc21	72.2*	-6.6	-6.0	-0.3	0.7	-0.8
O=C(CSc1ncn[nH]1)NN(c1ccccc1)c1ccccc1	-7.7	-2.9	3.9	0.5	0.0	-4.5
N#C/C(=C\c1ccc(O)c([N+](=O)[O-])c1)c1nc2ccccc2s1	49.2	-6.2	13.8	-0.3	10.6	-9.4
CC(=O)c1ccc(NC(=S)NC(=O)Cc2ccc(Cl)cc2)cc1	-58.8	0.8	-3.2	-0.6	75.5*	-6.5
COc1ccc(N(CC(=O)NCCSc2ccccn2)S(=O)(=O)c2ccccc2)cc1OC	-10.0	-3.4	-14.8	-0.6	-0.2	2.2
CC1CCN(C(=O)COC(=O)c2cccc(S(=O)(=O)N(C)c3ccccc3)c2)CC1	-3.7	2.5	6.5	-2.1	-0.7	-1.6
CCC(=O)N(Cc1c(C)nn(-c2ccccc2)c1Cl)c1ccc(Cl)cc1	67.5*	0.6	1.7	-0.8	-1.5	1.1
COc1ccc(C(C[N+](=O)[O-])c2c(-c3ccccc3)cc3ccccn23)c(OC)c1 (centres undefined)	-53.9	-3.4	0.8	-0.4	16.3	-5.1
O=C1S/C(=C/c2ccccc2)C(=O)N1CC(O)Cn1c2ccccc2c2ccccc21 (centres undefined)	-25.6	0.7	-1.4	0.9	0.7	11.6
O=C1CSC(c2cccc(F)c2)N1c1c(F)cccc1F (centres undefined)	41.8	-1.0	-1.0	1.0	-3.7	1.9
O=C(Cc1ccccn1)c1ccncc1	5.2	-0.6	-4.3	-2.1	4.3	-1.8
CCCC(=O)OCC(=O)NCc1ccc(Cl)cc1	-0.8	-5.5	-8.5	-1.1	-0.4	1.6
Cc1cccc(C)c1NC(=O)COC(=O)c1c2c(nc3ccccc13)/C(=C\c1ccc3c(c1)OCO3)CCC2	-56.4	?	-1.9	2.0	95.5*	6.2
Cc1ccc(NS(=O)(=O)c2c(C)nc3sccn3c2=O)cc1	-1.4	-2.5	-1.6	-1.9	2.3	1.8
O=C(NCc1ccccc1)c1ccc(Br)cc1	0.6	-2.7	-2.2	-0.5	-4.8	-2.9
CCOC(=O)/C(=N\Nc1ccc(C(C)=O)cc1)c1csc(Nc2ccccc2)n1	-97.1	-5.6	-125.9	4.3	74.1*	131.4*
Cc1cc(C)cc(N(C(=O)c2nsc(Cl)c2Cl)C(C(=O)NC2CCCC2)c2ccc(O)cc2)c1 (centres undefined)	72.7*	-4.0	-0.7	-0.7	-2.1	-5.0
O=C(Nc1nnc(-c2ccccc2Cl)o1)c1ccc(S(=O)(=O)N2CCCCCC2)cc1	-10.9	.	.	.	54.0*	.
CCOc1c(Cl)cc(CNc2ccc(S(N)(=O)=O)cc2)cc1OC	10.4	-3.6	-11.8	1.0	2.8	2.7
NS(=O)(=O)c1ccc(CCNC(=O)COC(=O)CCc2c[nH]c3ccccc23)cc1	-38.9	-4.8	-0.9	-2.4	75.7*	-1.6
